According to PubChem BioAssay (Tox21):
Inconclusive results are not listed. Active and inactive are the calls of the source. Unless noted, calls come from the whole dose curve; as a rule, active = well fitted curve in the direction sought with a large enough effect in the repeat runs; inconclusive = weak or mixed curves; inactive = no such curve, though single readings can be large; an effect the other way counts as inactive or inconclusive.

Key:
[1] = qHTS assay to identify small molecule HDAC inhibitors (AID 1259364); note: top concentration of the series differs between compounds; nearly all actives have a fitted effect of over 45% in size
Outline: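 Luminescence read after 30 min room-temperature HDAC-Glo incubation measures cellular class I/II HDAC activity. Compounds were applied for 2 hr at 37 C to HCT-116 wild-type cells seeded the day before.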

[2] = qHTS assay to identify small molecule HDAC inhibitors - cell viability counter screen (AID 1259365); note: series mostly up to about 92 µM; nearly all actives have a fitted effect of over 50% in size
Outline: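 Wild-type HCT-116 cells, 1,500/well, cultured overnight, then compound-treated 2 h at 37 C. Viability measured as ATP luminescence with CellTiter-Glo after 30 min at room temperature.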

[3] = qHTS assay to identify small molecule agonists of the sonic hedgehog signaling (Shh) pathway - cell viability counter screen (AID 1259366); note: nearly all actives have a fitted effect of over 50% in size
Outline: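 NIH/3T3-derived Gli1-Luc reporter cells, 2,000 per well, received compound after 4 h and were treated about 23 h at 37C. Viability measured in the same wells by CellTiter-Fluor fluorescence after 1 h.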

[4] = qHTS assay to identify small molecule antagonists of the sonic hedgehog signaling (Shh) pathway - cell viability counter screen (AID 1259367); note: nearly all actives have a fitted effect of over 55% in size
Outline: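 Cytotoxicity was assessed in parallel with Shh reporter activity by measuring live-cell protease fluorescence (CellTiter-Fluor) in NIH/3T3 cells stably carrying Gli1-Luc, treated with compound under conditioned medium stimulation for 23 hr plus 1 hr reagent incubation.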

[5] = qHTS assay to identify small molecule agonists of the sonic hedgehog signaling (Shh) pathway (AID 1259368; calls by dose curve;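 note: NIH/3T3-derived 3T3Gli1-Luc cells carrying a stable Gli1-driven firefly luciferase reporter; series mostly up to about 92 µM; nearly all actives have a fitted effect of over 15% in size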)
Outline: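 Luminescence was read after 30 min at room temperature with luciferase reagent. Before that, 3T3Gli1-Luc cells (NIH/3T3 clone, stable Gli1-Luc reporter; 2,000/well) were exposed to compounds for 24 hr at 37C, 5% CO2, compounds being added 4 hr post-plating.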

[6] = qHTS assay to identify small molecule antagonists of the sonic hedgehog signaling (Shh) pathway (AID 1259369; calls by dose curve; note: nearly all actives have a fitted effect of over 45% in size; note: potency is the fitted concentration of half-maximal effect)
Outline: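 Antagonist mode: compound added to 3T3 Gli1-Luc cells followed by conditioned-medium stimulation, 24 h at 37 C, 5% CO2. Inhibition taken as loss of Gli1-driven luciferase luminescence.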

[7] = biological target: Estrogen receptor beta (Homo sapiens) (UniProt Q92731); test: qHTS assay to identify small molecule agonists of the estrogen receptor beta (ER-beta) signaling pathway (AID 1259377; active = well fitted activation curve with a large enough effect in the signal ratio in the repeat runs, not every such curve was filed as active; the % refers to the signal ratio)
Outline: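 ER-beta-UAS-bla HEK293T cells in medium with 2% charcoal-stripped FBS were exposed to compounds for 16 h at 37C. Beta-lactamase reporter activity was read as fluorescence after 2 h with LiveBLAzer B/G FRET substrate at room temperature.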

[8] = biological target: Estrogen receptor beta (Homo sapiens) (UniProt Q92731); test: qHTS assay to identify small molecule antagonists of the estrogen receptor beta (ER-beta) signaling pathway (AID 1259378; active = well fitted inhibition curve with a large enough effect in the signal ratio in the repeat runs, not every such curve was filed as active; the % refers to the signal ratio)
Outline: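 ER-beta-UAS-bla HEK293T (GripTite) cells in 2% charcoal-stripped FBS medium were preincubated 6 hr at 37C, dosed with compound, then stimulated with 1 nM E2 (final) for 16 hr; beta-lactamase reporter read by B/G FRET fluorescence after 2 hr substrate loading.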

[9] = qHTS assay to identify small molecule agonists of the androgen receptor (AR) signaling pathway in the presence of an antagonist - cell viability counter screen (AID 1259379);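 note: MDA-kb2 human breast cancer cells carrying an MMTV luciferase reporter; series mostly up to about 92 µM; nearly all actives have a fitted effect of over 25% in size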
Outline: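 Cytotoxicity counter-screen run in the same wells as the nilutamide-challenged (3.0 µM final) AR agonist assay in MDA-kb2 cells. Compounds tested at 15 concentrations for 16 h, 37 °C without CO2; CellTiter-Fluor fluorescence read.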

[10] = qHTS assay to identify small molecule agonists of the estrogen receptor beta (ER-beta) signaling pathway - cell viability counter screen (AID 1259380); note: nearly all actives have a fitted effect of over 30% in size
Outline: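 Cell viability counter screen: CellTiter-Glo luminescence (30 min, room temperature) measured in the same wells as the beta-lactamase readout, after 16 hr compound exposure at 37C of ER-beta-bla HEK293T cells in 2% charcoal-stripped FBS medium.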

[11] = qHTS assay to identify small molecule antagonists of the estrogen receptor beta (ER-beta) signaling pathway - cell viability counter screen (AID 1259382); note: series mostly up to about 92 µM; nearly all actives have a fitted effect of over 55% in size
Outline: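 Cytotoxicity was measured in the same wells by CellTiter-Glo luminescence after 30 min at room temperature. Cells were ER-beta-bla HEK293T in charcoal-stripped serum, given compound together with 1 nM E2 and incubated 16 h at 37C.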

[12] = biological target: Estrogen receptor (Homo sapiens) (UniProt P03372); test: qHTS assay to identify small molecule agonists of the estrogen receptor alpha (ER-alpha) signaling pathway in the presence of an antagonist (AID 1259383; calls by dose curve; note: top concentration of the series differs between compounds; nearly all actives have a fitted effect of over 15% in size)
Outline: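 Agonist-mode confirmation run in the presence of 10.0nM (final) ICI-182,780 antagonist. The reporter was ERE-driven luciferase in VM7Luc4E2 cells, grown in charcoal-stripped serum. Cells were exposed to 15-concentration compound series for 22hr, then ONE-Glo luminescence was read.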

[13] = qHTS assay to identify small molecule agonists of the estrogen receptor alpha (ER-alpha) signaling pathway in the presence of an antagonist - cell viability counter screen (AID 1259386); note: series mostly up to about 92 µM; nearly all actives have a fitted effect of over 30% in size
Outline: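 Compounds tested at 15 concentrations for 22 h at 37C alongside 10.0nM (final) ICI-182,780 antagonist, in VM7Luc4E2 cells grown in phenol red-free, charcoal-stripped medium. Viability read by CellTiter-Fluor fluorescence after 1 h reagent incubation.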

[14] = qHTS assay to identify small molecule antagonists of the progesterone receptor (PR) signaling pathway - cell viability counter screen (AID 1346798); note: series mostly up to about 92 µM; nearly all actives have a fitted effect of over 50% in size
Outline: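 PR-UAS-bla HEK293T cells, 3,000/well in 2% charcoal-stripped FBS medium, dosed with compounds plus R5020 agonist and incubated 16 h at 37C. Viability then measured in the same wells by CellTiter-Glo luminescence after 30 min at RT.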

[15] = qHTS assay to identify small molecule agonists of the progesterone receptor (PR) signaling pathway - cell viability counter screen (AID 1346799; calls by dose curve; note: nearly all actives have a fitted effect of over 45% in size)
Outline: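 Counter screen in the PR-UAS-bla HEK293T wells (2% charcoal-stripped FBS, 16 h compound exposure at 37 C) after the bla read. CellTiter-Glo added, 30 min at room temperature, luminescence read as cell viability.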

[16] = qHTS assay to identify small molecule antagonists of the TGF-beta/Smad signaling pathway - cell viability counter screen (AID 1346824); note: nearly all actives have a fitted effect of over 50% in size
Outline: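 SBE-bla HEK 293T cells were plated overnight at 37 C, then given compounds in DMSO plus TGF-beta1 (added as 0.25 ng/mL solution) for 5 hr. After the bla read, CellTiter-Glo was added to the same wells and luminescence read after 30 min at room temperature.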

[17] = qHTS assay to identify small molecule agonists or antagonists of the thyroid stimulating hormone receptor (TSHR) signaling pathway - wild type cell line counter screen (AID 1259384; calls by dose curve)
Outline: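 Wild-type HEK293 cells were plated 18 h at 37 C/5% CO2, pin-dosed with compound plus Ro20-1724 medium, held 30 min at room temperature, then given cAMP-d2 and anti-cAMP-cryptate; fluorescence was read after 1 h. Fifteen concentrations, triplicate.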

[18] = biological target: Thyrotropin receptor (Homo sapiens) (UniProt P16473); test: qHTS assay to identify small molecule antagonists of the thyroid stimulating hormone receptor (TSHR) signaling pathway (AID 1259385; calls by dose curve; note: nearly all actives have a fitted effect of over 20% in size)
Outline: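 TSHR-HEK293 cells were plated and held 18 h at 37C/5% CO2, then given compound plus Ro20-1724 and stimulated with TSH at 1.5 ng/mL final. After 30 min at room temperature, cAMP was detected with cAMP-d2/anti-cAMP-cryptate (1 h) by fluorescence.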

[19] = biological target: Progesterone receptor (Homo sapiens) (UniProt P06401); test: qHTS assay to identify small molecule agonists of the progesterone receptor (PR) signaling pathway (AID 1346784; calls by dose curve; note: nearly all actives have a fitted effect of over 30% in size)
Outline: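 PR-UAS-bla HEK 293T cells (beta-lactamase reporter under UAS) in 2% charcoal-stripped FBS, dosed with 23 nL compound after 6 hr, incubated 16hr at 37C. LiveBLAzer B/G FRET substrate added, fluorescence read after 2 hours.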

[20] = biological target: Progesterone receptor (Homo sapiens) (UniProt P06401); test: qHTS assay to identify small molecule antagonists of the progesterone receptor (PR) signaling pathway (AID 1346795; active = well fitted inhibition curve with a large enough effect in the signal ratio in the repeat runs, not every such curve was filed as active; the % refers to the signal ratio)
Outline: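 PR-UAS-bla HEK293T cells with beta-lactamase reporter under UAS control, in 2% charcoal-stripped FBS, treated with compounds plus 1 nM promegestone (R5020, final) for 16 hr at 37C. Read-out: FRET beta-lactamase substrate fluorescence after 2 hr at room temperature.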

Measured: Potency

Sequence of Estrogen receptor (Homo sapiens) (P03372 whole entry, looked up): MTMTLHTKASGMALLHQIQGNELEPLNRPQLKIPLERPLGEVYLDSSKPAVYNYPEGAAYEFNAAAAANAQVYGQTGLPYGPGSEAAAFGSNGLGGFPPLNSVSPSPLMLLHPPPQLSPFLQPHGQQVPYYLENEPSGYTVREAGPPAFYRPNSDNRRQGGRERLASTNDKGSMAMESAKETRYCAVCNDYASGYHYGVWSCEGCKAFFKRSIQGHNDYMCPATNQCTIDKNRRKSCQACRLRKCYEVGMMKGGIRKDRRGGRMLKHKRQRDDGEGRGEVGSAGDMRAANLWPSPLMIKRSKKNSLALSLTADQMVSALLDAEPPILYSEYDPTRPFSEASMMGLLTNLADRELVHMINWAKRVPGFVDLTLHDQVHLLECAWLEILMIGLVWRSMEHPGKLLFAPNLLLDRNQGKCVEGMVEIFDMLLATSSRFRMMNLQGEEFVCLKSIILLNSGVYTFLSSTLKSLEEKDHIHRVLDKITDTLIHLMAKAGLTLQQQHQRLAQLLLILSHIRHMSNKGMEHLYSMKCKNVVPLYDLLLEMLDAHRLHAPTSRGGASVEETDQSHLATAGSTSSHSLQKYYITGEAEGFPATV
Sequence of Progesterone receptor (Homo sapiens) (P06401 whole entry, looked up): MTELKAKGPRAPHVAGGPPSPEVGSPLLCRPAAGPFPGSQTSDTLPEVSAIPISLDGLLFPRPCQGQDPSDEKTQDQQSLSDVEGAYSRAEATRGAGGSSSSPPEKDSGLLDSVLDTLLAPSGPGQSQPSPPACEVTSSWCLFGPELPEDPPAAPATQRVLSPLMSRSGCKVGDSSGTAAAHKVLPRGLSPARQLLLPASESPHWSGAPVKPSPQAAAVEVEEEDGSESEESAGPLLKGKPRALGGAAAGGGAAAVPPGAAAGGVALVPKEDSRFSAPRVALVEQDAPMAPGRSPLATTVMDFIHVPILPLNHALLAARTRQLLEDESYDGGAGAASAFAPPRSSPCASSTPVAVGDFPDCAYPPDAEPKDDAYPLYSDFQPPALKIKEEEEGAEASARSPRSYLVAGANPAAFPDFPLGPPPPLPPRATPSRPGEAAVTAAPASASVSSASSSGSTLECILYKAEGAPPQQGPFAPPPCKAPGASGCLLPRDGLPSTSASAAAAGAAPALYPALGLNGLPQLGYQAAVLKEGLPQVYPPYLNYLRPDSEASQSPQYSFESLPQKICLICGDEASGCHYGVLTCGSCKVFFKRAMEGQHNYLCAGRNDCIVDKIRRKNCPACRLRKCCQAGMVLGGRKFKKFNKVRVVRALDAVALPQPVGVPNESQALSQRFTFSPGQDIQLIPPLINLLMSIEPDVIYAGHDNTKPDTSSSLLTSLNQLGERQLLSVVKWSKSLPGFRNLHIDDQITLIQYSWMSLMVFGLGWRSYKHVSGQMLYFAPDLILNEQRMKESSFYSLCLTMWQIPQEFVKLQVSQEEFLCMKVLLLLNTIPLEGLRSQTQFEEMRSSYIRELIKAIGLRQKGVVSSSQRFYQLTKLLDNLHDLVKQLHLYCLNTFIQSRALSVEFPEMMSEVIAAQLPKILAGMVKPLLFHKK
Sequence of Estrogen receptor beta (Homo sapiens) (Q92731 whole entry, looked up): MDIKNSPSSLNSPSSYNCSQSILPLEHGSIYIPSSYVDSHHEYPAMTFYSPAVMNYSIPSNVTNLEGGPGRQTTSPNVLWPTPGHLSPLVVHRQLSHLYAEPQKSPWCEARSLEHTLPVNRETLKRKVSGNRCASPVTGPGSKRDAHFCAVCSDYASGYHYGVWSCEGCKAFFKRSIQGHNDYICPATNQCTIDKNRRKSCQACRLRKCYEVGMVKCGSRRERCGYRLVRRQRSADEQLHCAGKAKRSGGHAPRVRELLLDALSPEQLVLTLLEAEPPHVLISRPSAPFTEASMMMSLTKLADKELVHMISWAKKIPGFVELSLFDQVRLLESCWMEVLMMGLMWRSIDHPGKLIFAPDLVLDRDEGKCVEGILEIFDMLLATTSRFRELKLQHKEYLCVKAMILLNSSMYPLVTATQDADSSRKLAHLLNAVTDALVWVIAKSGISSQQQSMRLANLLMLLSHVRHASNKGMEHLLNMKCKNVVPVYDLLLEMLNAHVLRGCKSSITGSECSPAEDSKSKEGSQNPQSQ
Sequence of Thyrotropin receptor (Homo sapiens) (P16473 whole entry, looked up): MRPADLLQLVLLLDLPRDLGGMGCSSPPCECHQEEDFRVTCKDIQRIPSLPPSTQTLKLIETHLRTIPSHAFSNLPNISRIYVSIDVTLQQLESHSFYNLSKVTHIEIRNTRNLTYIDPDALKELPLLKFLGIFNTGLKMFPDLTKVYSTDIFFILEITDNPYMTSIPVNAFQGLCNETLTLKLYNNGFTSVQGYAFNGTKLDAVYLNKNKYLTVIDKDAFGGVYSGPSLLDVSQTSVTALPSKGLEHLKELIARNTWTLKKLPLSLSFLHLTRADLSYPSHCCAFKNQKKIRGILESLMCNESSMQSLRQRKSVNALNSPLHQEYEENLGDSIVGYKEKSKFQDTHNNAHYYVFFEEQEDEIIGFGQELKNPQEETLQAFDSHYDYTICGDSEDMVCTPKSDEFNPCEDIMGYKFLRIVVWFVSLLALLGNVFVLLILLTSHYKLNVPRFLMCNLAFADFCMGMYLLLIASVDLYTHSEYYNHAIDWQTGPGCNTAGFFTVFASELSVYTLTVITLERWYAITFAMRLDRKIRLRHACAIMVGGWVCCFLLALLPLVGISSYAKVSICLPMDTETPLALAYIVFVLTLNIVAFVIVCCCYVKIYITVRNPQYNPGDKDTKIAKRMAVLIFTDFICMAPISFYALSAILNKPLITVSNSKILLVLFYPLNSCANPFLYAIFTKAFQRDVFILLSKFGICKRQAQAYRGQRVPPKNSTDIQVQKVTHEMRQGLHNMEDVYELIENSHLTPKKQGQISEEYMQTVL

Cc1c(C(C)C)c(=O)n(-c2ccccc2)n1C
active: [6] 1.06 µM
inactive: [1] | [2] | [3] | [4] | [5] | [7] | [8] | [9] | [10] | [11] | [12] | [13] | [14] | [15] | [16]

CCCCCCCCCOCC1CO1 (stereo not drawn)
inactive: [1] | [2] | [3] | [4] | [5] | [6] | [7] | [8] | [9] | [10] | [11] | [17] | [18] | [13] | [19] | [15] | [16]

NS(=O)(=O)c1ccc(Cl)c(S(N)(=O)=O)c1
inactive: [1] | [2] | [3] | [4] | [5] | [6] | [7] | [8] | [9] | [11] | [12] | [17] | [18] | [13] | [19] | [20] | [14] | [15] | [16]

CO[Si](CCCCl)(OC)OC
inactive: [1] | [2] | [3] | [4] | [5] | [6] | [7] | [8] | [9] | [10] | [11] | [12] | [13] | [19] | [20] | [16]
